The results in this text go back to PubChem BioAssay (NCI).

Compounds without any hit were thinned out: in the full panel of roughly 79,000, 15% have a hit. Unmarked numbers belong to inactive results. Activity calls are given as the source filed them. Cut-off read from the data, not from the text of the source: active = growth inhibition above about 70%; inactive = the rest.

Experiment [1] can be described thus: NCI Yeast Anticancer Drug Screen. Data for the rad50 strain (AID 155).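 Note: 0% = growth of vehicle-only cultures of the same strain.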 As to conditions: S. cerevisiae rad50 strain growth inhibition; at 50.0 µM; active compounds read high. The method, boiled down: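 DNA repair mutant yeast, compound exposure, growth read-out; inhibition is taken relative to vehicle.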
Experiment [2] is described as follows: NCI Yeast Anticancer Drug Screen. Data for the mec2-1 strain (AID 157). As to conditions: S. cerevisiae mec2-1 strain, at 50.0 µM, active compounds read high. The method, boiled down: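 Vehicle-treated cultures served as reference for growth inhibition of compound-exposed mec2-1 yeast.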
Experiment [3] in a line: NCI Yeast Anticancer Drug Screen. Data for the sgs1 mgt1 strain (AID 161).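 Note: 0% = growth of cultures given vehicle only.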 The conditions noted are these: S. cerevisiae sgs1 mgt1 strain, at 50.0 µM, active compounds read high. The method, boiled down: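 Inhibition of yeast growth, normalised to vehicle-treated controls, is reported for a strain bearing genetic alterations in DNA damage repair.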
Experiment [4] is described as follows: NCI Yeast Anticancer Drug Screen. Data for the cln2 rad14 strain (AID 165).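 Note: 0% = growth equal to vehicle treated cultures.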 The conditions noted are these: S. cerevisiae cln2 rad14 strain, at 50.0 µM, active compounds read high. The method in brief: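 Each compound was tested on cln2 rad14 yeast. Inhibition of growth was calculated against vehicle-exposed controls.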
The nature of experiment [5]: NCI Yeast Anticancer Drug Screen. Data for the bub3 strain (AID 167). The conditions noted are these: S. cerevisiae bub3 mutant strain, at 50.0 µM, active compounds read high. The method in brief:
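In this screen, a yeast mutant lacking normal mitotic checkpoint function is challenged with compound. Relative growth versus vehicle gives the inhibition value.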

Experiment [6] in a line: NCI Yeast Anticancer Drug Screen. Data for the mlh1 rad18 strain (AID 175). As to conditions: S. cerevisiae mlh1 rad18 strain growth inhibition; at 50.0 µM; active compounds read high. The method in brief:
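Vehicle-treated cultures served as the reference for growth inhibition in a yeast strain carrying DNA damage repair alterations exposed to each compound.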

Consider `Cc1cccnc1NCc1ccccn1`, for which the growth inhibition in experiment [1] was 3.1%; in experiment [2], -0.9%; in experiment [3], 15.1%; in experiment [4], 4.35%; in experiment [5] it was 1.75%; in experiment [6], 3.35%.

In the case of `O=C(Cn1c(=O)oc2ccc(C(=O)c3cccc(Cl)c3)cc21)c1ccccc1`, the growth inhibition is -47.4% in experiment [1]; -3.15% in experiment [2]; -20.6% in experiment [3]; -19.5% in experiment [4]; 11.3% in experiment [5]; -28.1% in experiment [6].

Take `CN=[N+]([O-])c1ccccc1`: the growth inhibition is 1.75% in experiment [1]; 17.9% in experiment [2]; 4.35% in experiment [3]; 15.2% in experiment [4]; 10.9% in experiment [5]; 1.6% in experiment [6].

Regarding `NC(Cc1ccccc1)=NCC(=O)O`, the growth inhibition is -40.5% in experiment [1]; -7.9% in experiment [2]; -29.4% in experiment [3]; -79.9% in experiment [4]; -19.7% in experiment [5]; -25.2% in experiment [6].

In the case of `Oc1ccc(O)c(CCCCCc2cc(O)ccc2O)c1`, the growth inhibition in experiment [1] was 76.3% (active); in experiment [2] it was 37.4%; in experiment [3], 66.5%; in experiment [4], 34.4%; in experiment [5], 70.2% (active); in experiment [6], 97.7% (active).

Take `COc1ccc2nc(C)cc(N/N=C/c3cccc(C)n3)c2c1`: the growth inhibition in experiment [1] is 3.95%; in experiment [2], -19.2%; in experiment [3], -1.55%; in experiment [4] it was -0.8%; in experiment [5], -29.8%; in experiment [6], -22.1%.

With `O=S(=O)(Cl)c1ccc(I)cc1`, the growth inhibition in experiment [1] was -5.2%; in experiment [2], -21.2%; in experiment [3], -12.3%; in experiment [4] it was 22.4%; in experiment [5], -2.2%; in experiment [6] it was -20.6%.

As for `O=C(NN1C(=O)c2cccc3cccc(c23)C1=O)NN1C(=O)c2cccc3cccc(c23)C1=O`, the growth inhibition in experiment [1] is 98.2% (active); in experiment [2], 99.4% (active); in experiment [3] it was 98.2% (active); in experiment [4] it was 99.5% (active); in experiment [5], 99.2% (active); in experiment [6], 99% (active).

As for `CC1=CC(=O)C(=O)C2=C1OC1(C2)C(C)CCC2C3(C)CCC(O)C(C)(C)C3CCC21C` (centres undefined), the growth inhibition in experiment [1] was 86.5% (active); in experiment [2], 89.8% (active); in experiment [3], 89.1% (active); in experiment [4], 88.2% (active); in experiment [5] it was 86.3% (active); in experiment [6], 87.2% (active).

For the compound `COc1ccc(NC(=O)/C(Cc2nc3ccccc3[nH]c2=O)=N\O)c(OC)c1`, the growth inhibition in experiment [1] was -1.85%; in experiment [2], -9.4%; in experiment [3], -5.1%; in experiment [4], 0.7%; in experiment [5], -4.85%; in experiment [6], -13.7%.

Regarding `O=C(CC1Sc2ccccc2NC1=O)Nc1cc(Cl)ccc1Cl` (centres undefined), the growth inhibition in experiment [1] was -2.6%; in experiment [2] it was -18.3%; in experiment [3], -4.55%; in experiment [4] it was 25.3%; in experiment [5], 8.7%; in experiment [6], -1.45%.

For the compound `COCOC(C)=O`, the growth inhibition in experiment [1] was -9.1%; in experiment [2] it was -6.4%; in experiment [3], 3.7%; in experiment [4], 0.5%; in experiment [5], -12.4%; in experiment [6], 1.4%.

Consider `C=C1c2[nH]c3ccccc3c2CC(C(=O)O)N1C(O)c1ccc(S(=O)(=O)O)cc1` (centres undefined), for which the growth inhibition in experiment [1] was 11.5%; in experiment [2] it was -7.95%; in experiment [3], -3.5%; in experiment [4], -45.6%; in experiment [5] it was -8.05%; in experiment [6] it was 3.75%.

`CCOC(=O)/C=C1\NC(=O)N(CCCCCCN2C(=O)N/C(=C\C(=O)OCC)C2=O)C1=O`: the growth inhibition in experiment [1] was 44.7%; in experiment [2] it was 13.3%; in experiment [3] it was 39.2%; in experiment [4] it was 7.95%; in experiment [5] it was -1.95%; in experiment [6], 29.9%.

For the compound `O=C(Cc1ccccc1)Nc1ccccc1`, the growth inhibition is 17.9% in experiment [1]; -21.1% in experiment [2]; 2.45% in experiment [3]; -0.3% in experiment [4]; -7.55% in experiment [5]; 17.9% in experiment [6].

Take `CCOC(=O)c1cnc2ccccc2c1N=[N+]=[N-]`: the growth inhibition in experiment [1] was -0.9%; in experiment [2] it was 27.8%; in experiment [3] it was 25.5%; in experiment [4] it was -34%; in experiment [5], 40.5%; in experiment [6] it was 29.9%.

In the case of `O=S(=O)(Nc1ccc(Cl)cc1)c1ccc(F)cc1`, the growth inhibition in experiment [1] is -9.45%; in experiment [2] it was -15.8%; in experiment [3] it was -11.6%; in experiment [4], 11.9%; in experiment [5], -29.1%; in experiment [6] it was 3.95%.

Take `CCOC(OCC)C(Cl)(Cl)CCl`: the growth inhibition in experiment [1] was 6.25%; in experiment [2], 4.45%; in experiment [3], -3.8%; in experiment [4], -25.4%; in experiment [5], -0.6%; in experiment [6] it was -6.35%.

As for `COc1cc2c(c3c1c(=O)c1ccccc1n3C)C=CC(C)(C)O2`, the growth inhibition in experiment [1] is 10.9%; in experiment [2] it was -13.9%; in experiment [3] it was 22.7%; in experiment [4] it was 11.2%; in experiment [5], 4.75%; in experiment [6], 9.9%.
